Results as given in PubChem BioAssay (NCI).
Values joined by “and” are separate entries in the source; they are usually repeats but may differ in a detail not shown here. Equal entries are not always repeated. About 83,000 compounds went through this panel and 20% of them were active in at least one assay; those are over-represented in the sample as a whole.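 Results are percent growth after 48 hours of single-concentration exposure. 100 means growth as in untreated cells, lower positive values show inhibition; negative values down to -100 show cell death.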 Active and inactive are the calls of the source. Rule for the calls: active = growth percent below 10; inactive = the rest.

Columns and labels:
Test in all cases: NCI-60 one-dose screen, 48 h (100 = growth as untreated, 0 = no growth, -100 = all killed)
Conditions in all cases: 10 µM unless noted
[1] = system: SK-MEL-2 melanoma
[2] = system: EKVX NSCLC
[3] = system: SN12C renal
[4] = system: UO-31 renal
[5] = system: TK-10 renal
[6] = system: ACHN renal
[7] = system: CAKI-1 renal
[8] = system: A498 renal
[9] = system: CCRF-CEM leukemia
[10] = system: MOLT-4 leukemia
[11] = system: SR leukemia
[12] = system: RPMI-8226 leukemia
[13] = system: OVCAR-8 ovarian
[14] = system: OVCAR-5 ovarian
[15] = system: OVCAR-4 ovarian
[16] = system: SK-OV-3 ovarian
[17] = system: IGROV1 ovarian
[18] = system: OVCAR-3 ovarian
[19] = system: HS 578T breast
[20] = system: NCI/ADR-RES ovarian

| Structure (SMILES) | growth [1] | growth [2] | growth [3] | growth [4] | growth [5] | growth [6] | growth [7] | growth [8] | growth [9] | growth [10] | growth [11] | growth [12] | growth [13] | growth [14] | growth [15] | growth [16] | growth [17] | growth [18] | growth [19] | growth [20] |
| --- | --- | --- | --- | --- | --- | --- | --- | --- | --- | --- | --- | --- | --- | --- | --- | --- | --- | --- | --- | --- |
| CN(C=O)c1ccccc1 | 103% (inactive) | 86.6% (inactive) | 93.3% (inactive) | 65.5% (inactive) | 121% (inactive) | 92% (inactive) | 88.2% (inactive) | 98% (inactive) | 95.7% (inactive) | 97.5% (inactive) | 101% (inactive) | 91% (inactive) | 96.6% (inactive) | 100% (inactive) | 85.3% (inactive) | 86.7% (inactive) | 102% (inactive) | 110% (inactive) | 100% (inactive) | 97.4% (inactive) |
| NC1=NC(c2ccccc2)N=C(Nc2ccccc2)N1 (stereo unspecified) | 100% (inactive) and 84.3% (inactive) | 79.3% (inactive) and 90.5% (inactive) | 98.6% (inactive) and 99.1% (inactive) | 105% (inactive) and 89.7% (inactive) | 94% (inactive) and 102% (inactive) | 97.9% (inactive) and 84.1% (inactive) | 74.2% (inactive) and 93.8% (inactive) | 96.3% (inactive) and 110% (inactive) | 49.6% (inactive) and 95.1% (inactive) | 65.7% (inactive) and 71.4% (inactive) | 2.95% (active) | 95.5% (inactive) and 130% (inactive) | 97.6% (inactive) and 101% (inactive) | 101% (inactive) and 94.7% (inactive) | 117% (inactive) and 62.4% (inactive) | 94.3% (inactive) and 67.6% (inactive) | 110% (inactive) and 111% (inactive) | 9.87% (active) and -1.56% (active) | 26.1% (inactive) and 42.4% (inactive) | 111% (inactive) and 109% (inactive) |
| O=C1C=CC[C@H](/C=C/c2ccccc2)O1 | -21.8% (active) and -43.1% (active) | 54.5% (inactive) and 56.3% (inactive) | 55.6% (inactive) and 9.16% (active) | 38.8% (inactive) and 41% (inactive) | 41.7% (inactive) and 22.3% (inactive) | 33.4% (inactive) and -36.3% (active) | 11.4% (inactive) and 2.9% (active) | -18.3% (active) and -10.1% (active) | 12.5% (inactive) and -3.54% (active) | 3.44% (active) and -22.1% (active) | 5.19% (active) | -34.8% (active) | 21.2% (inactive) and 14.4% (inactive) | 57.6% (inactive) and 54.9% (inactive) | 36% (inactive) and 33.6% (inactive) | 132% (inactive) and 7.79% (active) | -35.5% (active) and 15.7% (inactive) | 1.02% (active) and -41.3% (active) | 25.4% (inactive) and 19.5% (inactive) | 34% (inactive) and 28.9% (inactive) |
| Nc1c(S(=O)(=O)O)cc(Br)c2c1C(=O)c1ccccc1C2=O | 91.8% (inactive) | 101% (inactive) | 107% (inactive) and 112% (inactive) | 77.4% (inactive) and 67.5% (inactive) | 102% (inactive) and 110% (inactive) | 108% (inactive) and 107% (inactive) | 101% (inactive) and 95% (inactive) | 114% (inactive) and 96.6% (inactive) | 98.3% (inactive) | 99.7% (inactive) and 91.1% (inactive) | 93.8% (inactive) and 91.4% (inactive) | 96.7% (inactive) and 104% (inactive) | 106% (inactive) and 92.1% (inactive) | 113% (inactive) and 101% (inactive) | 101% (inactive) and 111% (inactive) | 85.6% (inactive) and 102% (inactive) | 105% (inactive) and 88.9% (inactive) | 102% (inactive) and 121% (inactive) | 112% (inactive) and 94.3% (inactive) | 108% (inactive) and 115% (inactive) |
| O=C(OCc1ccccc1)c1ccccc1 | 126% (inactive) and 87.8% (inactive) | 101% (inactive) and 104% (inactive) | 93.2% (inactive) and 117% (inactive) | 107% (inactive) and 64.8% (inactive) | 105% (inactive) and 102% (inactive) | 111% (inactive) and 98.1% (inactive) | 99.7% (inactive) and 90.2% (inactive) | 88.6% (inactive) and 81.3% (inactive) | 104% (inactive) | 102% (inactive) and 83.3% (inactive) | 104% (inactive) and 86.5% (inactive) | 99.5% (inactive) | 101% (inactive) and 95.7% (inactive) | 102% (inactive) and 91.7% (inactive) | 108% (inactive) | 99.1% (inactive) and 93.6% (inactive) | 120% (inactive) and 87.4% (inactive) | 116% (inactive) | 105% (inactive) | 107% (inactive) and 99.7% (inactive) |
| COc1cc(Cl)ccc1C | 30.3% (inactive) | 109% (inactive) | 72.7% (inactive) | 67.1% (inactive) | 90.5% (inactive) | -8.72% (active) | 54.7% (inactive) | 110% (inactive) | 91.9% (inactive) | 81.7% (inactive) | 71.2% (inactive) | 105% (inactive) | 87.5% (inactive) | 71.1% (inactive) | 76.4% (inactive) | 93.2% (inactive) | 72.3% (inactive) | 111% (inactive) | 115% (inactive) | 97.4% (inactive) |
| CCNCc1ccccc1 | 111% (inactive) | 111% (inactive) | 104% (inactive) | 86.7% (inactive) | 100% (inactive) | 110% (inactive) | 101% (inactive) | 97.4% (inactive) | 121% (inactive) | 103% (inactive) | 97.5% (inactive) | 119% (inactive) | 100% (inactive) | 98.5% (inactive) | 114% (inactive) | 97.5% (inactive) | 106% (inactive) | 102% (inactive) | 102% (inactive) | 102% (inactive) |
| O=[N+]([O-])c1cccc(N=Cc2ccccc2)c1 | 104% (inactive) | 102% (inactive) | 104% (inactive) | 90.8% (inactive) | 94.2% (inactive) | 102% (inactive) | 88.1% (inactive) | 110% (inactive) | 95.7% (inactive) | 87.4% (inactive) | 88.4% (inactive) | 101% (inactive) | 93.1% (inactive) | 107% (inactive) | 111% (inactive) | 106% (inactive) | 114% (inactive) | 122% (inactive) |  | 108% (inactive) |
| CNc1ccc(O)cc1 | 110% (inactive) and 118% (inactive) | 80.1% (inactive) | 103% (inactive) | 82.4% (inactive) and 95.4% (inactive) | 144% (inactive) and 121% (inactive) | 92.6% (inactive) and 112% (inactive) | 105% (inactive) and 104% (inactive) | 90.9% (inactive) and 68.1% (inactive) | 101% (inactive) and 110% (inactive) | 110% (inactive) and 129% (inactive) | 126% (inactive) | 102% (inactive) and 87.4% (inactive) | 96.7% (inactive) and 106% (inactive) | 114% (inactive) and 107% (inactive) | 94.5% (inactive) and 106% (inactive) | 105% (inactive) and 108% (inactive) | 135% (inactive) and 119% (inactive) | 113% (inactive) and 114% (inactive) |  | 114% (inactive) and 102% (inactive) |
| NNc1ncnc2cccc(Cl)c12 | 95.3% (inactive) | 90.8% (inactive) | 87.6% (inactive) | 89.1% (inactive) | 99.9% (inactive) | 96.4% (inactive) | 107% (inactive) | 108% (inactive) | 102% (inactive) | 108% (inactive) | 108% (inactive) | 94.9% (inactive) | 95.2% (inactive) | 97.5% (inactive) | 114% (inactive) |  | 102% (inactive) | 119% (inactive) | 98.4% (inactive) | 102% (inactive) |
| O=C1c2ccccc2C(c2ccccc2)C1c1ccccc1 (stereo unspecified) | 91.1% (inactive) | 80.2% (inactive) | 93.5% (inactive) | 79.4% (inactive) | 124% (inactive) | 98% (inactive) | 72.3% (inactive) | 102% (inactive) | 72.2% (inactive) | 87.8% (inactive) | 86.3% (inactive) | 63.4% (inactive) | 103% (inactive) | 101% (inactive) | 86.1% (inactive) |  | 91.1% (inactive) | 105% (inactive) | 106% (inactive) | 94.8% (inactive) |
| O=C(O)C#Cc1ccc(Cl)cc1 | 98.4% (inactive) | 104% (inactive) | 98.4% (inactive) | 95.6% (inactive) | 109% (inactive) | 103% (inactive) | 95.4% (inactive) | 73.1% (inactive) | 103% (inactive) | 87.5% (inactive) | 100% (inactive) | 106% (inactive) | 97.6% (inactive) | 102% (inactive) | 97.5% (inactive) | 92.5% (inactive) | 98.3% (inactive) | 110% (inactive) | 93.6% (inactive) | 108% (inactive) |
